Source: PubChem BioAssay
This is a sample that favours compounds with a hit; in the whole collection about 5.7% have one here.
GLP1R ag – GLP-1 receptor (human) agonism; HEK293 GLP-1R CRE-luciferase, luminescence, 4-6 h; cells express a hypersensitive GLP-1R form; Potency, µM (doses to about 45.6 µM), without a hit: at the top dose activation, actives largely listed as activators; 380,000 compounds, 0.007% hits; AID 624172; further: potency means the concentration at half of the fitted maximal effect; % of control where 0% means no effect
GLP1R inv ag – acts as inverse agonist at human GLP-1 receptor; 410,000 compounds, 1.6% hits; HEK293 GLP-1R CRE-luciferase, luminescence, 24 h; GLP-1R form is constitutively active; Potency, µM (series often up to 38.3 µM), for inactives: at the top dose activity change, negative = inhibition, most hits filed as inhibitors; AID 624417; P43220; further: potency means the concentration at half of the fitted maximal effect; on the % scale 0 is the no-effect control and ±100 the full control effect; nearly all actives have a fitted effect of over 55% in size
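Constitutively active GLP-1R drives a cAMP-responsive luciferase in stably transfected HEK293 cells; test compounds are added after overnight (12 h) attachment and left 24 hr, and signal loss in luminescence marks inhibition.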
GLP1R cytotox – cytotoxicity counter-screen for GLP-1 receptor inverse agonists. Potency, µM (titrated, usually from 38.3 µM), without a hit: at the top dose activity change, negative = inhibition, hits mostly inhibitors. AID 624418. HEK293 cAMP-luciferase reporter cells, luminescence, 24 h. 410,000 compounds, 0.13% hits;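 further: loss of luciferase light is scored as toxicity; potency means the concentration at half of the fitted maximal effect; on the % scale 0 is the no-effect control and ±100 the full control effect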
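Here, cytotoxicity is scored as loss of luminescence. The MLSMR collection was tested on cells seeded in medium containing 10% Nu serum, with a 24 hr compound exposure preceded by 12 hours of culture.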
D3 ag – activates the human D3 dopamine receptor | max activation, % | D3R DiscoveRx beta-arrestin cells, luminescence, 90 min | P35462 | 410,000 compounds, 0.58% hits; in the data active means max activation above about 30%; further: 0% is about no effect
Target sequence (P35462 whole entry, looked up): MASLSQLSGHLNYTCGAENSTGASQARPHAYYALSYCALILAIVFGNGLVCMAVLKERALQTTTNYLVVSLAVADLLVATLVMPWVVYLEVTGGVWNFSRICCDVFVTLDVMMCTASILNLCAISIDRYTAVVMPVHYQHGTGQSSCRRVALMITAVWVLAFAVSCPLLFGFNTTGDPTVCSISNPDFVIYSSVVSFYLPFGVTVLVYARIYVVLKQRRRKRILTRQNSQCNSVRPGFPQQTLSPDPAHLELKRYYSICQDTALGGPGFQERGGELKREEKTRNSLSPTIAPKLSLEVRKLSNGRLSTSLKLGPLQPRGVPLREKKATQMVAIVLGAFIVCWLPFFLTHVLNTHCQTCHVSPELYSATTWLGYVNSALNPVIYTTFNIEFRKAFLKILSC
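Cells at 1500/well, incubated overnight, then treated with pinned compounds (dopamine as control) for 90 min at 37 degrees C. DiscoveRx reagent added for 30 - 60 minutes at room temperature; luminescence read.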
ClpP mod – qHTS Assay for Activators of ClpP. 340,000 compounds, 1.9% hits. ATP-dependent Clp protease proteolytic subunit (Bacillus subtilis (strain 168)), P80244. Potency, µM (titrated, usually from 57.5 µM), for the others: top-dose activity change, negative = active. purified B. subtilis ClpP, FRET peptide cleavage, 20 min; active means well fitted falling curve with a large enough effect; inconclusive means small, poorly fitted or top-dose-only effect; inactive means no such curve, though single readings can be large or run the other way; further: potency means the concentration at half of the fitted maximal effect; the source files actives as falling curves though it sought activators and does not explain the sign; nearly all actives have a fitted effect of over 65% in size
Target sequence (P80244 whole entry, looked up): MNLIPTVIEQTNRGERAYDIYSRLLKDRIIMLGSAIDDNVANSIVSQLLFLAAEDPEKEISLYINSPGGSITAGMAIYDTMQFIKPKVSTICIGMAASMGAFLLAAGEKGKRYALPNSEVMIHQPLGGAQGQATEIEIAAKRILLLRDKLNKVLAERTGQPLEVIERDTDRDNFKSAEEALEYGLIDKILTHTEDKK
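FRET quenching reversal measured ClpP activation: 10 microg/mL B. subtilis ClpP at pH 8 with the FRET-FV decapeptide, read at 430 nm after 320 nm excitation. The 20-min minus 0-min signal was scaled between DMSO/no-enzyme wells and ADEP (5.8 microM final).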
DRD3 antagonist – blocks the human D3 dopamine receptor | D3R cells, DiscoveRx beta-arrestin luminescence, antagonist mode; active compounds read low | 360,000 compounds, 2.5% hits | P35462 | max response, negative = inhibition, %; in the data active means max response below about -50%; inconclusive means no clear call, values can overlap the other calls; further: on the % scale 0 is the no-effect control and ±100 the full control effect
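Cells plated overnight at 1500 cells/well, then exposed to library compounds with dopamine controls for 90 minutes at 37 degrees C. DiscoveRx reagent added for 30–60 minutes at room temperature; luminescence read, quantitative HTS format.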
An asterisk follows results filed as active; u = inconclusive; x = no result shown; ! = not active in a repeat. Unless noted, the call rests on the fitted dose curve; in most records, active means well fitted curve in the direction sought with a large enough effect; inconclusive means small, poorly fitted or top-dose-only effect, or another doubt; inactive means no such curve, though single readings can be large; an effect the other way counts as inactive or inconclusive.

SMILES	GLP1R ag	GLP1R inv ag	GLP1R cytotox	D3 ag	ClpP mod	DRD3 antagonist
Cc1cccc(NC(=O)CCC(=O)c2cccs2)n1	4%	-2%	-6%	-8	3.5µM*	16
CC(c1ccccc1)N1C(=O)c2ccc(C(=O)Nc3ccccc3C(=O)O)cc2C1=O (configuration not stated)	0%	52%	-24%	32*	0%	105
CCOC(CNC(=O)c1ccc(N2CCc3ccccc32)c([N+](=O)[O-])c1)OCC	2%	u	u	-12	-2%	-67*
O=C(O)Cc1cn(Cc2cccc(Cl)c2)c2ccccc12	-8%	8%	7%	2	-2%	7
CCCC(=O)NC(c1ccccc1)c1ccc2cccnc2c1O (configuration not stated)	6%	u	u	31*	x	u
Clc1ccccc1CSc1cc2c(nn1)-c1ccccc1CC2	-4%	10µM*	2%	-7	-2%	-17
CCCOC1CCCN(C(=O)c2ccc(OC3CCN(C(=O)COC)CC3)cc2)C1 (configuration not stated)	-6%	11µM*	10µM*	-6	-4%	7
CN(C)CCN1CCN(C2CN(Cc3ccc(F)cc3)S(=O)(=O)C2)CC1 (configuration not stated)	-3%	-30%	1%	-4	-4%	6
CC1=CC(=O)c2ccccc2C1=O	6%	17%	-4%	6	-1%	-53*
Cc1ccc2oc(-c3cccc(NC(=O)c4ccc(N5CCC(C)CC5)c([N+](=O)[O-])c4)c3)nc2c1	x	16%	-1%	-14	-8%	x
CC(C)NC(=O)C1(C)CSCC(=O)N1Cc1cccc(C(F)(F)F)c1 (configuration not stated)	x	12%	-4%	-2	0%	3
Cc1ccc(-c2cc(-c3ccc(C)o3)nc(N)c2C#N)cc1	6%	15%	66%	-8	22µM*	u
CC(C)C[C@H]1CNC(=O)C(=O)N1C[C@@H]1CCCN1C[C@H](Cc1ccccc1)N1C[C@H](Cc2ccccc2)N(CCc2ccccc2)C(=O)C1=O	0%	30%	-9%	0	0%	-1
CCOc1ccccc1N1CCN(C(=S)NCc2ccc(Cl)cc2)CC1	21%	11µM*	0%	-3	-1%	-9
Cc1cc(NS(=O)(=O)c2ccc(NC(=O)C(C(C)C)N3C(=O)c4ccccc4C3=O)cc2)nc(C)n1 (configuration not stated)	0%	1%	7%	-6	1%	-75*
CC1CCN(CC(=O)Nc2cccc([N+](=O)[O-])c2)CC1	6%	0%	3%	-58	1%	-58*
O=C(NCC(c1ccc(F)cc1)N1CCOCC1)c1cccc(Br)c1 (configuration not stated)	-3%	-13%	-18%	40*	-3%	-9
COc1ccc(-c2nc(CSCC(=O)NC3CC3)c(C)o2)cc1OC	8%	41%	9%	-1	3%	-5
CC(=O)c1cccc(NC(=S)NC2CCCCC2)c1	1%	27%	-4%	-1	14µM*	6
COc1ccc2c(c1)CO[C@]21O[C@H](CCO)C[C@H](O)[C@H]1O	8%	7%	-12%	-12	-1%	-69*
CCOC(=O)[C@]12CCCC=C1N(Cc1ccc3c(c1)OCO3)C(=O)[C@H](CC(=O)N1CCN(C(=O)C3CC3)CC1)C2	4%	14%	0%	-5	0%	-9
CC1(c2ccccc2)O[C@@H]2C[C@H]3[C@@H]4CCC5=CC(=O)C=C[C@]5(C)[C@@]4(F)[C@@H](O)C[C@]3(C)[C@]2(C(=O)CO)O1 (some centres not stated)	4%	7.9µM*	2%	-7	x	-19
O=C(c1ccc2c(=O)n(Cc3ccco3)c(=S)[nH]c2c1)N1CCN(Cc2ccc3c(c2)OCO3)CC1	x	x	x	x	0%	x
Cc1[nH]nc2c1C(c1ccsc1C)C(C#N)=C(N)O2 (configuration not stated)	-6%	4%	-16%	1	0%	20
O=C(Nc1ccc(Cl)cc1)OCc1cc(-c2ccccc2Cl)on1	-5%	18%	3%	-3	-2%	-1
SMILES	GLP1R ag	GLP1R inv ag	GLP1R cytotox	D3 ag	ClpP mod	DRD3 antagonist
O=C(N/N=C/c1ccccc1O)NC12CC3CC(CC(C3)C1)C2	21%	10µM*	-4%	-13	x	u
Cn1c(=O)c2c(nc(N3CCN(Cc4ccccc4)CC3)n2CC(=O)c2ccccc2)n(C)c1=O	0%	0%	-4%	0	0%	8
CCOC(=O)CN(C(=O)CSc1nnc(C)n1-c1ccccc1)c1ccccc1	6%	0%	10%	-1	-4%	12
CCCCNc1c(-c2cccc(-c3ccc(OC)cc3)c2)nc2cc(C)ccn12	-9%	11µM*	2%	2	5%	18
CCOC(=O)c1c(C)[nH]c(C)c1S(=O)(=O)N1CCCC(C(=O)Nc2ccccc2OCC)C1 (configuration not stated)	x	2%	2%	-5	1%	x
O=C(O)CCC(=O)N1CCN(c2cccc(Cl)c2)CC1	-9%	-25%	-15%	-3	-3%	-63*
COc1ccc(CCNc2oc(Cc3cccc4ccccc34)nc2C#N)cc1OC	u	u	-9%	5	u	-60*
Nc1c(Cl)ncnc1N/N=C/c1ccccn1	-5%	u	-8%	4	-4%	-18
O=C(CN1C(=O)COc2ccc(S(=O)(=O)N3CCOCC3)cc21)N1CCN(c2ccccc2F)CC1	7%	5%	1%	-2	-3%	x
O=C(NCC(c1cccs1)N1CCOCC1)c1cccc(S(=O)(=O)Nc2ccc(F)cc2)c1 (configuration not stated)	-6%	-14%	3%	-17	0%	2
COc1ccc(N(C(=O)c2cc(OC)c(OC)c(OC)c2)S(=O)(=O)c2ccc(C)cc2)cc1	x	u	0%	-15	-10%	x
O=C1OCCC1Sc1nc2ccccc2c(=O)n1Cc1ccc(F)cc1 (configuration not stated)	15%	-26%	-2%	4	1%	14
O=C(COC(=O)c1cccc2ccccc12)Nc1cccnc1Cl	20%	-5%	-8%	2	16µM*	-20
CCc1nc2c(OCC=C(C)C)cccn2c1N(C)C(=O)c1ccccc1F	-4%	u	2%	6	1%	14
O=C(Nc1ccc(F)c(Cl)c1)c1cc(C2CCCCN2C(=O)c2ccccc2)on1 (configuration not stated)	2%	u	-16%	-7	-7%	u
COc1ccc(/C=C/c2onc(C)c2S(=O)(=O)N2CCC(C(=O)N3CCC(C)CC3)CC2)cc1	-1%	u	-9%	-13	-6%	-3
COc1cc(C2NC(=O)C(C#N)=C(S)N2c2ccccc2)ccc1OC(C)C (configuration not stated)	6%	16%	-2%	0	-5%	-67*
